Shown are actives, neighbours in structure and some others; about 3.8% of the full set was active somewhere.
HepG2 viability – counter-screen for TGF-b inhibitors: cytotoxicity in HepG2 cells | HepG2 CAGA-GFP viability, ATP luminescence, 18 h | Potency, µM (titrated, usually from 46.1 µM), for inactives: top-dose activity change, negative = cytotoxicity, usual class: cytotoxic | actives 0.76% (n = 410,000) | AID 588856
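CellTiter-Glo luminescence gave cytotoxicity after 18 hours at 37 degrees C. The cells were HepG2 CAGA-GFP in 1% FBS DMEM, stimulated with 500 pg/mL TGF-beta after compound addition. %Activity was normalised to no-cell wells (complete cell-killing) and DMSO (no toxicity), and curves were fitted and classified.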
S2 tox – viability counter-screen for ATXN expression inhibitors; S2 cells (HEK-293 line with an ATXN2-luciferase reporter) viability, CellTiter-Fluor protease fluorescence, 24 h; Potency, µM (top dose mostly 56.7 µM), actives largely listed as cytotoxic; actives 0.49% (n = 400,000); further: nearly all actives have a fitted effect of over 40% in size
A549 viability – kills or reduces viability of A549 cells in Nrf2 counter-screen; A549 ARE-Fluc cells, CellTiter-Fluor viability, 18-24 h; AID 504648; Potency, µM (doses to about 46 µM), without a hit: top-dose activity change, negative = cytotoxicity, hits mostly inhibitors; actives 0.16% (n = 390,000); further: on the % scale 0 is the no-effect control and ±100 the full control effect
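A549 ARE-Fluc cells in 5% FBS OPTI-MEM, 5000 cells/well, rested 2 h then exposed to compounds in concentration-response for 18-24 h at 37 °C. Viability by CellTiter-Fluor fluorescence (Ex 405/Em 525) after 30 min; luciferase luminescence (BugLite, 15 min, RT) read afterwards.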
Nrf2 block – blocks Nrf2 signaling; A549 ARE-Fluc reporter, luciferase luminescence, 18-24 h; actives 2.1% (n = 360,000); Potency, µM (series often up to 46 µM), for inactives: top-dose activity change, negative = inhibition, usual class: inhibitors; further: on the % scale 0 is the no-effect control and ±100 the full control effect; nearly all actives have a fitted effect of over 60% in size
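Nrf2 function is reported as luminescence of an ARE-controlled luciferase in A549 cells. Compounds were tested at several concentrations, and a CellTiter-Fluor read on the same wells flagged cytotoxicity.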
ATXN2 expr inh – reduces ATXN2 reporter expression in HEK-293 cells; actives 0.72% (n = 360,000); Potency, µM (series often up to 57 µM), for the others: at the top dose activity change, negative = inhibition, most hits filed as inhibitors; HEK-293 ATXN2-luciferase reporter, luminescence, 24 h; further: on the % scale 0 is the no-effect control and ±100 the full control effect; nearly all actives have a fitted effect of over 55% in size
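qHTS (up to 57 uM final) was run with 24 h compound exposure of reporter cells at 37 °C. Each well was multiplexed: SteadyGlo luminescence measured ATXN2-luciferase expression after a fluorogenic Gly-Phe-AFC viability readout (25 uM final).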
TGFb SMAD3 inh – TGF-b pathway inhibition | HepG2 CAGA-GFP TGF-b/SMAD3 reporter, GFP fluorescence, 18 h; TGF-beta stimulated, 500 pg/mL final | Potency, µM (top dose mostly 46.1 µM), for inactives: top-dose activity, negative = inhibition, most hits filed as inhibitors | actives 1.2% (n = 410,000) | AID 588855; further: on the % scale 0 is the no-effect control and ±100 the full control effect; nearly all actives have a fitted effect of over 65% in size
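Using HEPG2 CAGA-GFP reporter cells at 1000 cells/well, we pinned test compounds, stimulated with recombinant TGF-beta (500 pg/mL final) and measured total well GFP after 18 h.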
The depositor's hits bear a star; ! = not active in a repeat; [ ] = another dose, or the depositor's remark. The call rests on the fitted dose curve; in most records, active means well fitted curve in the direction sought with a large enough effect; inconclusive means small, poorly fitted or top-dose-only effect, or another doubt; inactive means no such curve, though single readings can be large; an effect the other way counts as inactive or inconclusive. Potency means the concentration at half of the fitted maximal effect.

How did O=C(/C=C/c1ccc(F)cc1)NC(=S)NC1CCCCC1 do in these assays?
HepG2 viability: -6.3%; S2 tox: inactive; A549 viability: -1.4%; Nrf2 block: 11.6µM*; TGFb SMAD3 inh: -7.0%

Results for CCOc1ccc(NC(=O)c2nc(S(=O)(=O)Cc3ccccc3C)ncc2Cl)cc1 ?
HepG2 viability: -100.7%; TGFb SMAD3 inh: 12.6µM*

Results for CCOC(=O)c1ccc(N2C(=O)c3n[nH]c(C)c3C2c2ccc(O)cc2)cc1 (centres undefined) ?
HepG2 viability: 4.3%; S2 tox: inactive; A549 viability: -13.7%; Nrf2 block: 4.2%; ATXN2 expr inh: 44.3%; TGFb SMAD3 inh: -4.0%

What do the screens show for `COc1ccc(Nc2nc(=O)c3cc([N+](=O)[O-])ccc3s2)cc1`?
HepG2 viability: 3.98µM*; S2 tox: inactive; A549 viability: -13.4%; Nrf2 block: -30.0%; ATXN2 expr inh: -8.9%; TGFb SMAD3 inh: 8.0%

What do the screens show for `CC(C)CC(=O)Nc1ccc(C(=O)OCc2cc(=O)n3nc(C(C)C)sc3n2)cc1`?
HepG2 viability: 0.9%; A549 viability: 1.4%; TGFb SMAD3 inh: 8.4%

What do the screens show for `CCCc1c(C(=O)N/N=C(\C)c2ccc(CC(C)C)cc2)nnn1-c1nonc1N`?
HepG2 viability: -1.1%; S2 tox: inactive; TGFb SMAD3 inh: -4.5%

How did COc1ccc2c(c1)c1nc3ccccc3nc1n2CC(=O)OC(C)C do in these assays?
HepG2 viability: -12.7%; S2 tox: inactive; A549 viability: -28.3%; Nrf2 block: 4.61µM*; ATXN2 expr inh: -22.0%; TGFb SMAD3 inh: 40.7%

How did Cc1cccc(N2CCN(C(=O)CS(=O)(=O)Cc3nc(-c4ccccc4C)oc3C)CC2C)c1 (centres undefined) do in these assays?
HepG2 viability: -33.7%; S2 tox: inactive; A549 viability: -10.4%; Nrf2 block: 23.1µM*; ATXN2 expr inh: inconclusive; TGFb SMAD3 inh: 11.2µM*

What do the screens show for `O=C(COc1ccccc1)Nc1ccc(N2CCN(C(=O)c3ccco3)CC2)cc1`?
HepG2 viability: 10.3%; S2 tox: inactive; A549 viability: 1.9%; Nrf2 block: 0.6%; ATXN2 expr inh: -24.8%; TGFb SMAD3 inh: -10.3%

Results for CC(O)(c1ccccc1)c1nc(-c2csc3ccccc23)cs1 (centres undefined) ?
HepG2 viability: -29.0%; S2 tox: inactive; ATXN2 expr inh: 2.3%; TGFb SMAD3 inh: inconclusive

How did Cc1ccccc1N1CC(c2nc3ccccc3n2CCC2CCCCC2)CC1=O (centres undefined) do in these assays?
HepG2 viability: -102.8%; A549 viability: -1.7%; Nrf2 block: 23.1µM*; ATXN2 expr inh: inconclusive; TGFb SMAD3 inh: inconclusive

Results for CN(C)CCNc1ncnc2c1ncn2[C@H]1CN(Cc2ccc(-c3ccccc3)cc2)C[C@@H](CO)O1 ?
HepG2 viability: -87.5%; S2 tox: inconclusive; ATXN2 expr inh: inconclusive; TGFb SMAD3 inh: 15.8µM*

What do the screens show for `CNc1nc(NCC2CCCCC2)c2sccc2n1`?
HepG2 viability: -6.2%; ATXN2 expr inh: inconclusive; TGFb SMAD3 inh: inconclusive

How did CCc1ccc2nc(N(CCCN(C)C)C(=O)c3ccc(C(=O)c4ccccc4)cc3)sc2c1 do in these assays?
HepG2 viability: -92.1%; S2 tox: inconclusive; A549 viability: inconclusive; Nrf2 block: 13µM*; ATXN2 expr inh: inconclusive; TGFb SMAD3 inh: inconclusive

Results for COc1ccc(OC)c(NC(=O)C(C)OC(=O)c2cc3ccccc3[nH]2)c1 (centres undefined) ?
HepG2 viability: -0.5%; S2 tox: inconclusive; A549 viability: 2.2%; Nrf2 block: 18.4µM*; ATXN2 expr inh: -20.7%; TGFb SMAD3 inh: 20.1%

How did CN(C)c1ccc(C2Nc3ccccc3C(=O)N2NS(C)(=O)=O)cc1 (centres undefined) do in these assays?
HepG2 viability: 10.8%; S2 tox: inactive; A549 viability: -1.4%; Nrf2 block: 14.3%; ATXN2 expr inh: 38.8%; TGFb SMAD3 inh: -5.0%

How did CCc1ccc(CNC(=O)c2sc3ncccc3c2-n2c(C)ccc2C)cc1 do in these assays?
HepG2 viability: -43.4%; S2 tox: inconclusive; A549 viability: 8.4%; ATXN2 expr inh: -33.9%; TGFb SMAD3 inh: 11.2µM*

Results for CCC(C)NC(=S)Nc1ccc(C(=O)OC)cc1 (centres undefined) ?
HepG2 viability: 9.3%; S2 tox: inactive; A549 viability: -18.6%; Nrf2 block: 18.4µM*; ATXN2 expr inh: -9.1%[11.3 µM]; TGFb SMAD3 inh: -17.8%

What do the screens show for `COc1cccc2c1Oc1ncccc1N(C(=O)CCC(=O)NCCC(C)C)C2`?
HepG2 viability: 10.4%; S2 tox: inactive; A549 viability: 9.1%; Nrf2 block: 21.6%; ATXN2 expr inh: 8.7%; TGFb SMAD3 inh: -6.7%

Results for CC(C)CNC(=O)COC(=O)c1c2c(nc3ccccc13)/C(=C\c1cccs1)CC2 ?
HepG2 viability: -31.1%; A549 viability: 28.3%; Nrf2 block: inconclusive; ATXN2 expr inh: 20.6%; TGFb SMAD3 inh: -12.6%

What do the screens show for `O=C1[C@H]2[C@H](C=CC[C@H]2C(=O)N2CCN(c3ccccc3)CC2)CCN1Cc1ccc(Cl)c(Cl)c1`?
HepG2 viability: -12.8%; S2 tox: inconclusive; A549 viability: -0.3%; Nrf2 block: 7.9%; ATXN2 expr inh: inconclusive; TGFb SMAD3 inh: 10µM*!

What do the screens show for `O=C(Nc1ccc(N2CCN(Cc3ccccc3F)CC2)cc1)c1ccccc1[N+](=O)[O-]`?
HepG2 viability: -24.5%; S2 tox: inactive; A549 viability: -0.7%; Nrf2 block: -23.0%; ATXN2 expr inh: -12.8%; TGFb SMAD3 inh: inconclusive

How did O=C(Nc1ccc(Cl)c(C(F)(F)F)c1)[C@@H]1CC=C[C@@H]2CCN(Cc3ccc(Cl)c(Cl)c3)C(=O)[C@@H]21 do in these assays?
HepG2 viability: -7.8%; S2 tox: inactive; A549 viability: -11.1%; Nrf2 block: 11.6µM*; ATXN2 expr inh: -28.4%; TGFb SMAD3 inh: inconclusive

How did COc1cc(C(=O)Nc2ccc3oc(-c4ccccc4)nc3c2)cc(OC)c1OC do in these assays?
HepG2 viability: -68.6%; S2 tox: inconclusive; A549 viability: inconclusive; Nrf2 block: 20.6µM*; ATXN2 expr inh: inconclusive; TGFb SMAD3 inh: inconclusive

Results for CC1CCCC(C)N1CC(O)COCc1ccccc1F (centres undefined) ?
HepG2 viability: -24.6%; S2 tox: inactive; A549 viability: 7.2%; Nrf2 block: 2.0%; ATXN2 expr inh: 0.6%; TGFb SMAD3 inh: -7.4%
